Bioassay records deposited in PubChem by National Center for Advancing Translational Sciences (NCATS).
SARS PLpro yeast-1 – qHTS of Yeast-based Assay for SARS-CoV PLP. S. cerevisiae expressing SARS-CoV PLpro, growth rescue. Potency, µM (titrated, usually from 32.9 µM), for the others: at the highest dose activity, positive = growth rescue, actives largely listed as activators. hit rate 0.19% among 330,000. AID 485353, 2010; calls by dose curve; also: potency is read from the fitted curve at half-maximal effect; 0% is about no effect; nearly all actives have a fitted effect of over 55% in size
Sm TGR block – qHTS Assay for the Inhibitors of Schistosoma Mansoni Peroxiredoxins. Schistosoma mansoni thioredoxin glutathione reductase (TGR), Q962Y6. purified TGR, DTNB reduction, TNB absorbance 405 nm. Potency, µM (titrated, usually from 114 µM), inactives show at the top dose activity change, negative = inhibition, hits mostly inhibitors. hit rate 3% among 360,000. AID 485364, 2010; also: potency is read from the fitted curve at half-maximal effect; % is scaled to controls: 0 for no effect and ±100 for the full control effect; nearly all actives have a fitted effect of over 60% in size
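First, TGR (20 nM dispensed) and NADPH were mixed with compound. Second, a 15 min room-temperature incubation followed. Third, further NADPH and then DTNB were added to start the reaction. Finally, TNB absorbance was monitored kinetically.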
LmPK inhibitor – qHTS Assay for Inhibitors of Leishmania Mexicana Pyruvate Kinase (LmPK) | Potency, µM (series often up to 57.5 µM), for inactives: at the top dose activity change, negative = inhibition, most hits filed as inhibitors | hit rate 0.37% among 290,000 | purified LmPK, Kinase-Glo ATP luminescence, 1 h | AID 1721, 2009 | Q27686; also: potency is read from the fitted curve at half-maximal effect; % is scaled to controls: 0 for no effect and ±100 for the full control effect
Target sequence (Q27686 whole entry, looked up): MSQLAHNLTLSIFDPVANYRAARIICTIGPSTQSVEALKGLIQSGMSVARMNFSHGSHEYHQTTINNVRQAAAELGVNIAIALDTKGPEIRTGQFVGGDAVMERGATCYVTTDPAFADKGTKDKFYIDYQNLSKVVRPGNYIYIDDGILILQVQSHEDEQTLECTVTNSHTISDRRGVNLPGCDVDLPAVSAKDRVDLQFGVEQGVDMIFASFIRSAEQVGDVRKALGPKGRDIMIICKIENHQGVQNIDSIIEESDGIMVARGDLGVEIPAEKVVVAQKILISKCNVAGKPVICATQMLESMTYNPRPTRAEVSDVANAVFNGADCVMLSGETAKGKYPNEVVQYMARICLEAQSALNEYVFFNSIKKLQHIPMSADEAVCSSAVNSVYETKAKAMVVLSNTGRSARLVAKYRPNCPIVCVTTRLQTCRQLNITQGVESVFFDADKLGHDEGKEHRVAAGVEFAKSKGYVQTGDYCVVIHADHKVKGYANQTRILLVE
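In 50 mM imidazole pH 7.2 with 7 mM MgCl2, LmPK (0.1 nM) turned over PEP (0.5 mM) and ADP (0.1 mM) for 1 h at room temperature. Luciferase read-out of ATP.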
RE007 growth inh – qHTS Assay for Inhibitors of the HIV-1 protein Vpr; Potency, µM (top dose mostly 92.2 µM), for the others: at the top dose activity change, negative = less growth, hits mostly inhibitors; hit rate 0.21% among 360,000; S. pombe RE007 Vpr strain, BacTiter-Glo ATP luminescence, 24 h; AID 651644, 2012; active = well fitted falling curve with a large enough effect; inconclusive = small, poorly fitted or top-dose-only effect; inactive = no such curve, though single readings can be large or run the other way; also: potency is read from the fitted curve at half-maximal effect; % is scaled to controls: 0 for no effect and ±100 for the full control effect; nearly all actives have a fitted effect of over 50% in size
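Fission yeast RE007 carrying one integrated HIV-1 vpr copy, seeded at OD 0.01 in PMG+AL medium with 23 nL pinned compound. Grown 24 h at 30 degrees; viability read by BacTiter-Glo luminescence after 5 min.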
TbPYK inhibitor – qHTS of Trypanosoma Brucei Inhibitors; TbPYK enzyme, Kinase-Glo Plus ATP luminescence, 45 min; Potency, µM (highest dose often 76.8 µM), inactives show at the highest dose activity, negative = inhibition, most hits filed as inhibitors; hit rate 0.12% among 410,000; also: potency is read from the fitted curve at half-maximal effect; % is scaled to controls: 0 for no effect and ±100 for the full control effect; nearly all actives have a fitted effect of over 50% in size
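ADP (130 uM final) triggers the TbPYK reaction after compound addition; incubation is 45 min at room temperature. Kinase-Glo Plus is then added and luminescence imaged. Normalized data are fitted to concentration-effect curves.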
NS1 inh – qHTS Assay for Inhibitors of Influenza NS1 Protein Function | AID 2326, 2010 | Potency, µM (titrated, usually from 46.1 µM), without a hit: at the top dose activity, positive = more growth | hit rate 0.4% among 270,000; calls by dose curve; also: potency is read from the fitted curve at half-maximal effect; actives are rising curves; nearly all actives have a fitted effect of over 50% in size
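Read-out: OD600 growth recovery of NS1-expressing budding yeast. Cells grown overnight at 30C in -URA glucose medium, washed, resuspended and diluted 1:100 in 2% galactose assay medium, pH 6.0. Same strain lacking NS1 served as positive control.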
SARS PLpro yeast-2 – qHTS of Yeast-based Assay for SARS-CoV PLP: Hit Validation; shares compounds with SARS PLpro yeast-1; yeast expressing SARS-CoV PLpro, growth phenotype rescue; calls only; hit rate 19% among 1,000; AID 652038, 2013; call rule not given here
Active calls of the source: *; i = inactive; ? = inconclusive; · = no result shown; + = active, no number; ! = a repeat was not active. Only some compounds are listed: those with a hit (about 3.3% of all), similar ones and a draw of the others. Unless noted, calls follow the shape of the dose curve; as a rule, active = well fitted curve in the direction sought with a large enough effect; inconclusive = small, poorly fitted or top-dose-only effect, or another doubt; inactive = no such curve, though single readings can be large; an effect the other way counts as inactive or inconclusive.

SMILES	SARS PLpro yeast-1	Sm TGR block	LmPK inhibitor	RE007 growth inh	TbPYK inhibitor	NS1 inh	SARS PLpro yeast-2
O=C(CCSCc1ccc(Cl)cc1)N1CCN(c2ccccc2F)CC1	·	1%	·	·	-2%	·	·
CN(C)C1CCN(Cc2cc(COCc3ccccc3)c3cccnc3c2O)C1 (configuration not stated)	10µM*!	14µM*	·	·	1%	·	?
COC(=O)c1cc2c(n(-c3ccccc3)c1=O)CCCC2=O	·	·	·	8%	-6%	·	·
Cc1ccc2oc(C(=O)Nc3ccc(S(=O)(=O)N4CCCCC4C)cc3)cc(=O)c2c1 (configuration not stated)	·	26%	·	·	0%	·	·
O=C(CSc1nc2nn(-c3ccccc3)c(=O)c-2c2n1CCCCC2)c1ccc(O)c(O)c1	7.1µM*	1%	·	-2%	-3%	·	i
O=C(COc1nsnc1N1CCOCC1)N/N=C/c1ccccc1O	?	-3%	6%	0%	0%	-27%	i
Cc1c(Cl)cccc1NC(=S)NCc1cccs1	14µM*	-23%	2%	-6%	0%	-11%	+
Cc1ccccc1C(=O)/C(C#N)=N/Nc1c(C)n(C)n(-c2ccccc2)c1=O	20µM*	-10%	0%	·	-6%	-1%	i
COc1cc(C(=O)N2CCN(c3ccc(Nc4ccccc4)nn3)CC2)cc(OC)c1OC	·	2%	·	·	-3%	·	·
O=C(NC1CCC(O)CC1)c1ccc(Br)o1 (configuration not stated)	4.5µM*	·	·	5%	3%	·	i
CC(C)(C)c1ccc(C(=O)O/N=C(\N)c2ccccn2)cc1	-11%	-5%	-16%	-2%	-8%	-51%	·
O=C(Nc1ccccn1)c1ccc([N+](=O)[O-])o1	10µM*	-26%	-15%	?	-5%	-23%	i
O=C(CN1CCCc2ccccc21)N/N=C/c1c(O)ccc2ccccc12	10µM*	-8%	3%	5%	-4%	12%	i
CCN(C(=O)c1cccn(Cc2ccccc2C)c1=O)c1ccccc1	·	17%	·	·	-8%	·	·
Cc1cccc(C2=NN(c3ccc(Br)cc3)[C@@H](C(=O)N3CCOC3=O)[C@@H]2c2ccccc2)c1	3.5µM*	·	·	6%	-1%	·	i
CCCCCN(C(=O)NC(=O)Nc1ccc(C)cc1)S(=O)(=O)c1ccccc1	3.2µM*	-21%	1%	-5%	-1%	-10%	i
CC(C)C(C(=O)NCc1ccco1)N(C(=O)CNS(=O)(=O)c1ccccc1)c1ccccc1 (configuration not stated)	-1%	·	3%	-14%	-12%	-3%	·
O=C(O)C1CC2(C1)CC(C(=O)O)C2 (configuration not stated)	·	·	·	·	·	-3%	·
COc1ccc(Cl)cc1NC(=O)CN(c1cccc(C)c1C)S(C)(=O)=O	·	5%	·	·	3%	·	·
CCOc1ccc(-n2c(O)c(/C=N/NC(=O)C3COc4ccccc4O3)c3ccccc3c2=O)cc1 (configuration not stated)	11µM*	6%	0%	-8%	-2%	?	?
CC[N+]1(CC)CCC(=C(c2ccccc2)c2ccccc2)C1C (configuration not stated)	·	·	·	·	4%	·	·
Cc1ccsc1CN(C(=O)c1oc2cc(Br)ccc2c1C)C1CCS(=O)(=O)C1 (configuration not stated)	·	0%	·	·	3%	·	·
Cc1ccccc1NC(=O)c1ccc(F)c(S(=O)(=O)N(C)C2CCCCC2)c1	·	-4%	·	·	1%	·	·
O=C(N/N=C/c1c(O)n(C2CC2)c(=S)[nH]c1=O)c1ccccc1O	13µM*	-14%	3%	14%	1%	16%	i
CC(C)CC(O)(c1ccccc1)C(CN1CCOCC1)c1ccccc1 (configuration not stated)	-1%	-10%	-6%	1%	1%	-3%	·
SMILES	SARS PLpro yeast-1	Sm TGR block	LmPK inhibitor	RE007 growth inh	TbPYK inhibitor	NS1 inh	SARS PLpro yeast-2
Nc1nonc1C(=Nc1ccccc1)NO	?	0%	-1%	2%	-2%	-3%	i
Cc1ccc(OCC(=O)N/N=C\c2c(C)[nH]n(-c3ccccc3)c2=O)c([N+](=O)[O-])c1	5.6µM*	-6%	0%	-13%	2%	0%	+
COc1ccccc1N1CCN(Cc2ccco2)CC1	1%	-32%	0%	12%	33%	2%	·
CC1CCN(S(=O)(=O)c2ccc3c(ccc(=O)n3CC(=O)Nc3ccc(C(C)C)cc3)c2)CC1	·	4%	·	·	-4%	·	·
CCOC(=O)c1cccc(Nc2ccc3cc(S(=O)(=O)N4CCCCC4)ccc3n2)c1	·	0%	·	·	-2%	·	·
Cn1c(Oc2ccccc2)nc2c1c(=O)n(Cc1ccc(Cl)cc1Cl)c(=O)n2C	·	18%	·	·	1%	·	·
COc1ccccc1N(CC(=O)N/N=C/c1c(O)ccc2ccccc12)S(C)(=O)=O	11µM*	2%	2%	18%	1%	26%	+
Cc1ccc(C(=O)NC(=S)Nc2cccc(NC(=O)c3ccccc3)c2)cc1[N+](=O)[O-]	3%	-26%	0%	1%	-3%	?	·
CCOC(=O)c1cnc2ccccc2c1Nc1cccc(OC)c1	·	7%	·	·	1%	·	·
CCN(CC)Cc1c(C(=O)N2CCc3ccccc3C2)nc2ccc(Cl)cn12	0%	-30%	4%	-17%	-2%	0%	·
CCC(=O)c1ccc(N2CCN(C(=O)c3cc([N+](=O)[O-])ccc3N3CCN(C)CC3)CC2)c(F)c1	?	8%	-3%	2%	-17%	5%	+
O=[N+]([O-])c1cc(Cl)ccc1-c1nc(-c2ccncc2)no1	-1%	4%	0%	1%	1%	2%	·
COc1ccc(C(=O)COC(=O)C2CC3CCCC(C2)C3=O)cc1Br (configuration not stated)	?	-1%	·	4%	-14%	·	i
COc1ccccc1CNC(=O)C(CC(C)C)N1Cc2ccccc2C1=O (configuration not stated)	·	-5%	·	·	-3%	·	·
O=C(Nc1nc2ccc(F)cc2s1)c1cccc(S(=O)(=O)N2CCc3ccccc32)c1	3.2µM*	?	-1%	5%	-2%	13%	i
